# From PubChem BioAssay
# PKA kinase inh: inhibitors of human protein kinase A; 65,000 tested, 0.1% active; AID 524; inhibition, % at 6 µM; PKA Kemptide phosphorylation, Kinase-Glo ATP luminescence;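 active = inhibition above the screen-wide mean inhibition plus 3 SD, cut at about 21% in these data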
# D1 allo mod: allosteric modulators of human D1 dopamine receptor; P21728; HEK293 D1, CRE-luciferase, dopamine EC30 potentiation; actives deviate in either direction; B-score at 10 µM; 58,000 tested, 5.9% active; AID 641;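 active = luminescence count or its row- and column-corrected plate score outside the 99.7% band of the plate's sample wells, on either side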
# ROCK2 inh: blocks human Rho kinase 2 activity. purified ROCK2, Kinase-Glo ATP depletion luminescence. inhibition, % at 6 µM. 60,000 tested, 0.35% active. O75116. AID 604;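 active = inhibition above the screen-wide mean inhibition plus 3 SD, cut at about 18% in these data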;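 note: plate controls were DMSO wells for no effect and Y-27632 control wells after no-enzyme background subtraction for full effect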
# hDAT+cocaine: modulates human dopamine transporter uptake under cocaine; Q01959; LLC-PK1 hDAT cells, [14C]-dopamine uptake with cocaine IC80; actives deviate in either direction; B-score at 10 µM; 110,000 tested, 1.3% active; AID 449768;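 active = Z score or B-score, a plate-position-corrected score, falls beyond the plate's 99.7% confidence bounds, in either direction; inactive = both scores lie inside the 99.7% bounds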;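 note: scored against the spread of the other compound wells on the same plate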
# Target sequence (Q01959 whole entry, looked up): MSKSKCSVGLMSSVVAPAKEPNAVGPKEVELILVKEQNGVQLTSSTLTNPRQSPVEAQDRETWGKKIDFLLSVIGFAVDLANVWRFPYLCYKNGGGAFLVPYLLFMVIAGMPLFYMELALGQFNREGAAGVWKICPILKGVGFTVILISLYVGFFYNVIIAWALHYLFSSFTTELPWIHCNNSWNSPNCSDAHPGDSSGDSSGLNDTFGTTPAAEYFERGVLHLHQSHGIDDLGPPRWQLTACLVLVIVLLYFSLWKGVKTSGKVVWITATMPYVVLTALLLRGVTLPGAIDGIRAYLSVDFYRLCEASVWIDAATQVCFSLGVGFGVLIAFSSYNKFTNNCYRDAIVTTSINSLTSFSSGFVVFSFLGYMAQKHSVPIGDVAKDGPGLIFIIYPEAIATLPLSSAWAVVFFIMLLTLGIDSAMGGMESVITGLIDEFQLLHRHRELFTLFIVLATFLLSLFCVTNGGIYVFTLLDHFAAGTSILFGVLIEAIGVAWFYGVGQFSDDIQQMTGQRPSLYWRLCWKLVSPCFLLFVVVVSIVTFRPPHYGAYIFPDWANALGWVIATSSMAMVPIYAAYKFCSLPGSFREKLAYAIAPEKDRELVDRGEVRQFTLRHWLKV
# * hit, by the source's call; . = no result given. The full list was thinned out, with hits kept by preference.
SMILES,PKA kinase inh,D1 allo mod,ROCK2 inh,hDAT+cocaine
Oc1cccc(Nc2nc(NCC3CCCO3)c3ccccc3n2)c1 (stereo not given),-5,-5*,-3,1.6
C=CCn1c(=O)c2ccccc2n2c(SCC(=O)c3ccccc3)nnc12,8,0.48,3,0.014
C[C@@H]1C=C(C(=O)O)O[C@H](OCc2ccc(CO)cc2)C1,.,.,.,0.17
CCOC(=O)c1cc2sccc2n1CC(=O)N1CCCc2ccccc21,13,3.2,3,0.65
CC[N+](C)(C)CCN(Cc1ccc(Cl)cc1)c1ccccn1,.,.,.,-0.26
COCCCn1c(=NC(=O)c2ccncc2)c(C#N)cc2c(=O)n3cccc(C)c3nc21,4,0.74,-1,0.59
CC(=O)NC(C)C(c1cccs1)N1CCN(c2ccccc2)CC1 (stereo not given),0,-0.95*,-5,-0.79
C=CCNC(=O)C1CC2Cn3c(nc4cc5ccccc5cc43)C2N1C (stereo not given),.,.,.,0.41
COc1ccc(/C=N/NC(=O)Cc2csc(Nc3cccc(C(F)(F)F)c3)n2)c(OC)c1,.,.,.,2.7*
O=C(CCCNS(=O)(=O)c1cccc2nsnc12)NCc1ccccc1,10,-0.085,4,1.6
COc1cccc(C(=O)Nc2nnc(C(C)C)s2)c1,0,-3.3*,.,0.45
Cc1ccc(-n2c(Cn3nc(C(F)F)cc3C(F)F)n[nH]c2=S)cc1,.,.,.,-0.61
Cc1ccc(-c2[nH]c3ccccc3c2SCCNC(=O)c2ccc(S(=O)(=O)N3CCOCC3)cc2)cc1,.,.,.,0.18
COc1ccc(Cl)cc1NC(=O)CN1CCC(n2nnc3cc(F)ccc32)CC1,8,-4.7,5,0.44
Cn1c(=O)[nH]c(=O)c2c1nc(Sc1nc3ccccc3s1)n2Cc1ccccc1,11,4*,6,1.2
COCCn1c(C)cc(C(=O)COC(=O)C23CC4CC(CC(O)(C4)C2)C3)c1C,3,-4.6*,-2,-0.038
Nn1c(SCC(=O)NCc2ccccc2)nnc1C1CC1,3,0.19,6,-0.36
Fc1ccccc1Cn1nnc2c(-n3ccnc3)ncnc21,24*,4.5,27*,0.045
CCOc1nc(NCCc2ccc(OC)c(OC)c2)nc(N2CCN(c3ccc(OC)cc3)CC2)n1,.,.,.,-1.2
CC(C)N=C(NC#N)SCc1ccccc1F,2,2.4,-2,-8.5*
O=S(=O)(Nc1nc2ccccc2s1)c1ccc(Br)s1,5,-1.1,8,-3.9*
Cc1ccc(CNC(=O)c2cc3c(=O)n4ccccc4nc3n(Cc3ccco3)c2=N)cc1,-1,.,-17,-2.7*
COc1ccc(NC(=O)COn2nnc3ccc(Cl)cc32)cc1OC,2,-2.6*,4,0.6
CC(Sc1nnnn1C)C(=O)Nc1ccc(N2CCOCC2)cc1 (stereo not given),8,.,5,-7.8*
O=C(c1cc(-c2cccs2)on1)N1CCOCC1,-1,-0.68,3,-0.49
SMILES,PKA kinase inh,D1 allo mod,ROCK2 inh,hDAT+cocaine
CCC1(C)N=c2c(c(=O)n(C)c(=O)n2C)=NO1 (stereo not given),.,.,.,0.037
O=C(NC1CCCCC1)c1cccc(COCC(F)(F)F)c1,.,.,.,-1.1
COc1ccc(OC)c(S(=O)(=O)N2CCCCCC2)c1,7,0.44,5,-2.4*
NC(=O)C1CCN(C(=O)CN(c2cccc(C(F)(F)F)c2)S(=O)(=O)c2ccccc2)CC1,5,-2.3*,2,-0.096
CCCn1c(NC(=O)c2ccccc2)nc2ccccc21,3,0.011,2,2.1
CN(C)c1nc(Oc2ccc(=O)[nH]n2)nc(N2CCOCC2)n1,.,.,.,0.49
CC(C)[C@H]1COCCS(=O)(=O)N1Cc1ccccc1,.,.,.,-0.33
C/C=C(\CS(=O)(=O)c1ccccc1)S(=O)(=O)c1ccccc1,8,-0.037,3,-0.73
CCCCOc1ccc(NC(=O)C2CC=CCC2C(=O)O)cc1 (stereo not given),6,-2.6*,3,-0.94
O=C(c1ccc2c(c1)N(Cc1ccccc1)C(=O)c1ccccc1S2)N1CCCC1,.,.,.,3.3*
CCOc1cccc(NC(=O)C2CCCN(S(=O)(=O)c3ccc(-n4cnnn4)cc3)C2)c1 (stereo not given),2,1.1,-2,-0.04
N#CC1=C(N)C(C#N)(C#N)C(c2cccnc2)C2CN(C(=O)OCc3ccccc3)CC=C12 (stereo not given),.,.,.,3.9*
C=CCc1c(C)c(C#N)c2nc3ccccc3n2c1NCCN(C)C,6,-0.85,0,2.7*
COC(=O)C1=C(C(=O)OC)[C@@H]2N(C)c3ccccc3[C@@]23C[C@@H](CO)N(C(=O)C2CCC2)C3=N1,.,.,.,0.013
CCCn1nc2cc(C(=O)NCc3ccc(OC)cc3)ccc2c1OCC,.,.,.,2.3*
O=C(NC1=NCCS1)c1ccncc1,2,1.3,7,-0.49
CCOC(=O)c1c(-c2ccco2)csc1N,2,0.13,-1,2.1*
Nc1ccccc1-c1nnn(CC(=O)N2CCCc3ccccc32)n1,.,.,.,2.1
Cc1c(-n2cc(C(=O)O)c(=O)c3cc(F)c(N4CCCC4)c(F)c32)c(=O)n(-c2ccccc2)n1C,7,2.7*,.,0.21
CCC1=Nc2cc(C(=O)NCCCOC(C)C)ccc2Sc2ccccc21,.,.,.,-7.2*
Cc1nc2c(c(=O)n1CCC(C)C)c1nc3ccccc3nc1n2Cc1ccc2c(c1)OCO2,-7,8.8*,-6,0.069
CCN1CCN(c2cc(C)c3cc(NC(=O)Cc4ccccc4OC)ccc3n2)CC1,.,.,.,-0.6
Cc1ccc(S(=O)(=O)Nc2nc3ccccc3s2)cc1,.,.,.,0.0056
O/N=C1/CC/C(=N\O)c2nn(-c3ccccc3)nc21,6,0.51,2,-8*
COCc1cc(C)nc2sc(C(=O)N3CCCCC3)c(N)c12,.,.,.,0.22
SMILES,PKA kinase inh,D1 allo mod,ROCK2 inh,hDAT+cocaine
CC(NC(=O)Cn1cnnn1)C12CC3CC(CC(C3)C1)C2 (stereo not given),-2,-0.88,-10,-3.3*
CCC(C)Nc1nc(OC(C(F)(F)F)C(F)(F)F)nc(OC(C(F)(F)F)C(F)(F)F)n1 (stereo not given),.,.,.,3.2*
Cc1ccc(C)c(-c2nn(-c3cc(N4CCN(CCO)CC4)ccc3[N+](=O)[O-])c(=O)c3ccccc23)c1,.,.,.,0.65
COc1ccc(N2CCN(C(=S)Nc3cc(C)ccc3C)CC2)cc1,.,.,.,-4.7*
COc1ccc(-c2nc3n(n2)C(c2ccccc2)C2=C(CCCC2=O)N3)cc1OC (stereo not given),5,1.1,4,1
CC(C)(C)n1nc2c(c1NC(=O)c1ccc(Br)cc1)CS(=O)C2 (stereo not given),2,-0.42,6,-0.9
CCOc1ccc(NS(=O)(=O)c2ccc(OCC)c3ncccc23)cc1,.,.,.,1
CC1CCCC(NC(=O)COC(=O)c2ccc3ccccc3n2)C1C (stereo not given),.,.,.,-0.31
CC1(C)c2[nH]c3ccccc3c2C[C@@H]2C(=O)N(c3ccc(F)cc3F)C(=O)N21,.,.,.,0.16
